Several values for one entry are separate records, joined by “and”; a condition that tells them apart may be missing. Equal values may be shown once. Inconclusive results are not listed. More than one record can exist for a structure, and the calls need not agree. Activity calls are given as the source filed them. Unless noted, the call rests on the fitted dose curve; in most records, active means well fitted curve in the direction sought with a large enough effect in the repeat runs; inconclusive means weak or mixed curves; inactive means no such curve, though single readings can be large; an effect the other way counts as inactive or inconclusive.
Columns and labels:
[1] = qHTS RealTime-Glo MT Cell Viability Assay in HEK293 cells - 0 hour (AID 1224880); further: top concentration of the series differs between compounds; nearly all actives have a fitted effect of over 45% in size
Summary of the method: (§1)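 HEK293 cells mixed with RealTime-Glo reagents (NanoLuc plus cell-permeant prosubstrate) at 600 cells/well, preincubated 5 h at 37 C/5% CO2, then given 23 nL compound in DMSO. Nonlytic luminescence from viable cells was read at 0, 8, 16, 24, 32 and 40 h.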

[2] = A CellTox Green Cytotoxicity Assay to monitor cytotoxicity in HepG2 cells - 0 hour (AID 1224882); further: nearly all actives have a fitted effect of over 35% in size
Summary of the method: (§2)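 HepG2 cells were seeded together with the CellTox Green dye at 600 cells/well, left 5 h at 37 C/5% CO2, then given compounds in DMSO. Fluorescence from dye bound to dead-cell DNA was read repeatedly over 40 h of treatment at 37 C.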

[3] = A CellTox Green Cytotoxicity Assay to monitor cytotoxicity in HepG2 cells - 32 hour (AID 1224883); further: nearly all actives have a fitted effect of over 50% in size; further: potency means the concentration at half of the fitted maximal effect
Summary of the method: as §2

[4] = A CellTox Green Cytotoxicity Assay to monitor cytotoxicity in HEK293 cells - 8 hour (AID 1224884); further: nearly all actives have a fitted effect of over 35% in size; further: potency means the concentration at half of the fitted maximal effect
Summary of the method: (§3)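 HEK293 cells premixed with CellTox Green dye were seeded at 600 cells/well and left 5 h at 37 C/5% CO2 before pin transfer of 23 nL compound in DMSO. Fluorescence from dye bound to dead-cell DNA was read during 40 h treatment.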

[5] = qHTS RealTime-Glo MT Cell Viability Assay in HepG2 cells - 16 hour (AID 1224885); further: nearly all actives have a fitted effect of over 50% in size; further: potency means the concentration at half of the fitted maximal effect
Summary of the method: (§4)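 Luminescence read-out: viable HepG2 cells reduce a prosubstrate to a NanoLuc substrate, giving a signal proportional to live cell number. Reads taken at 0, 8, 16, 24, 32 and 40 h of compound exposure at 37 C.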

[6] = qHTS RealTime-Glo MT Cell Viability Assay in HEK293 cells - 24 hour (AID 1224886); further: nearly all actives have a fitted effect of over 50% in size; further: potency means the concentration at half of the fitted maximal effect
Summary of the method: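 Nonlytic real-time viability readout: viable cells convert prosubstrate to NanoLuc substrate, giving luminescence proportional to live cell number. HEK293, 600 cells/well, compound added after 5 h, continuous culture at 37 C.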

[7] = qHTS RealTime-Glo MT Cell Viability Assay in HEK293 cells - 8 hour (AID 1224887); further: top concentration of the series differs between compounds; nearly all actives have a fitted effect of over 50% in size
Summary of the method: as §1

[8] = A CellTox Green Cytotoxicity Assay to monitor cytotoxicity in HEK293 cells - 16 hour (AID 1224888); further: nearly all actives have a fitted effect of over 35% in size; further: potency means the concentration at half of the fitted maximal effect
Summary of the method: as §3

[9] = qHTS RealTime-Glo MT Cell Viability Assay in HepG2 cells - 0 hour (AID 1224889); further: nearly all actives have a fitted effect of over 50% in size
Summary of the method: as §4

[10] = A CellTox Green Cytotoxicity Assay to monitor cytotoxicity in HepG2 cells - 8 hour (AID 1224890); further: nearly all actives have a fitted effect of over 45% in size; further: potency means the concentration at half of the fitted maximal effect
Summary of the method: as §2

[11] = qHTS assay to identify small molecule antagonists of the androgen receptor (AR) signaling pathway using the MDA cell line in the presence of 0.5 nM R1881 - cell viability counter screen (AID 1259242); further: nearly all actives have a fitted effect of over 45% in size; further: potency means the concentration at half of the fitted maximal effect
Summary of the method: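 MDA-kb2 cells (human breast carcinoma, stably carrying MMTV-luciferase reporter) were exposed to compounds with 0.5 nM R1881 (final) for 16 hr at 37C, 0% CO2; viability then read as live-cell protease fluorescence (CellTiter-Fluor, 30 min) in the same wells.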

[12] = qHTS assay to identify small molecule HDAC inhibitors (AID 1259364); further: top concentration of the series differs between compounds; nearly all actives have a fitted effect of over 45% in size
Summary of the method: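 Wild-type HCT-116 cells were plated overnight, exposed to compounds for 2 h at 37 °C, then given HDAC-Glo class I/II luminogenic reagent for 30 min at room temperature before luminescence was read.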

[13] = qHTS assay to identify small molecule HDAC inhibitors - cell viability counter screen (AID 1259365)
Summary of the method: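 After overnight seeding at 1,500 cells per well, wild-type HCT-116 cultures took up compounds in DMSO for 2hr at 37 C. Viable cell content came from luminescence with CellTiter-Glo.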

[14] = qHTS assay to identify small molecule agonists of the sonic hedgehog signaling (Shh) pathway - cell viability counter screen (AID 1259366); further: nearly all actives have a fitted effect of over 50% in size; further: potency means the concentration at half of the fitted maximal effect
Summary of the method: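 Same-well cytotoxicity read. Gli1-Luc reporter 3T3 cells; compounds 24hr, 37C/5% CO2; CellTiter-Fluor fluorescence.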

[15] = qHTS assay to identify small molecule antagonists of the sonic hedgehog signaling (Shh) pathway - cell viability counter screen (AID 1259367); further: nearly all actives have a fitted effect of over 55% in size
Summary of the method: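 Seed 3T3 Gli1-Luc cells at 2,000 per well; incubate 4 hr; add compound in DMSO, then conditioned medium; incubate at 37C with 5% CO2; add CellTiter-Fluor after 23 hr; read fluorescence 1 hr later.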

[16] = qHTS assay to identify small molecule antagonists of the estrogen receptor alpha (ER-alpha) signaling pathway using the BG1 cell line in the presence of 0.1 nM 17-beta-estradiol - cell viability counter screen (AID 1259241); further: nearly all actives have a fitted effect of over 40% in size
Summary of the method: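 Estradiol-stimulated (0.1 nM) VM7Luc4E2 cells exposed to compounds 22 hr; viability measured by fluorescence of cleaved CellTiter-Fluor substrate after 30 min.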

[17] = molecular target: Estrogen receptor (Homo sapiens) (UniProt P03372); test: qHTS assay to identify small molecule antagonists of the estrogen receptor alpha (ER-alpha) signaling pathway using the BG1 cell line in the presence of 0.1 nM 17-beta-estradiol (AID 1259244); further: nearly all actives have a fitted effect of over 50% in size; further: potency means the concentration at half of the fitted maximal effect
Estrogen receptor (Homo sapiens), sequence (P03372 whole entry, looked up): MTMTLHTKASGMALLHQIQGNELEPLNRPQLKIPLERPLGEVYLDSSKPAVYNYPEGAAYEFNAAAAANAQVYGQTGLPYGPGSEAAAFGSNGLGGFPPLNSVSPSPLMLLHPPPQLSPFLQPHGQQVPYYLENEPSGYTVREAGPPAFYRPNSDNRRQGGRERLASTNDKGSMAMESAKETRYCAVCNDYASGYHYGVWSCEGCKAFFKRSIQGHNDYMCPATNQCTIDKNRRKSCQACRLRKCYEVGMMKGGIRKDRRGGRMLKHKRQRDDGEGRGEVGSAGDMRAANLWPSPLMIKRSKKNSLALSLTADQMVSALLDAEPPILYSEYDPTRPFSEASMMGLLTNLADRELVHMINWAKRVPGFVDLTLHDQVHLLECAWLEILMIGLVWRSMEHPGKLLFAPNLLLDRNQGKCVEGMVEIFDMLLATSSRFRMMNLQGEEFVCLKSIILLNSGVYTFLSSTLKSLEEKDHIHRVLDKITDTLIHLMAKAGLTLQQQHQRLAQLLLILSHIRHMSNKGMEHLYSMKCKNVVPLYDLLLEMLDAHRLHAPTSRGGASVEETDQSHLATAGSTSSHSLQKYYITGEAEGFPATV
Summary of the method: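 VM7Luc4E2 cells (endogenous full-length ER-alpha, stable 4xERE-luciferase) were grown 5 days in phenol red-free medium with charcoal-stripped FBS, then exposed 22 h at 37C to compounds plus 0.1 nM (final) 17beta-estradiol; ONE-Glo luminescence read-out.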

[18] = qHTS assay to identify small molecule phospholipidosis (PLD) inducers (AID 1259344; active means well fitted curve in the direction sought with a large enough effect; an effect the other way counts as inactive or inconclusive)
Summary of the method: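 Quantitative HTS in HepG2: compound plus LipidTOX Red dye for 24 h, paraformaldehyde fixation with Hoechst 33342, widefield high-content imaging; amiodarone as positive and DMSO as negative control.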

[19] = molecular target: Androgen receptor (Homo sapiens) (UniProt P10275); test: qHTS assay to identify small molecule antagonists of the androgen receptor (AR) signaling pathway using the MDA cell line in the presence of 0.5 nM R1881 (AID 1259243); further: nearly all actives have a fitted effect of over 50% in size; further: potency means the concentration at half of the fitted maximal effect
Androgen receptor (Homo sapiens), sequence (P10275 whole entry, looked up): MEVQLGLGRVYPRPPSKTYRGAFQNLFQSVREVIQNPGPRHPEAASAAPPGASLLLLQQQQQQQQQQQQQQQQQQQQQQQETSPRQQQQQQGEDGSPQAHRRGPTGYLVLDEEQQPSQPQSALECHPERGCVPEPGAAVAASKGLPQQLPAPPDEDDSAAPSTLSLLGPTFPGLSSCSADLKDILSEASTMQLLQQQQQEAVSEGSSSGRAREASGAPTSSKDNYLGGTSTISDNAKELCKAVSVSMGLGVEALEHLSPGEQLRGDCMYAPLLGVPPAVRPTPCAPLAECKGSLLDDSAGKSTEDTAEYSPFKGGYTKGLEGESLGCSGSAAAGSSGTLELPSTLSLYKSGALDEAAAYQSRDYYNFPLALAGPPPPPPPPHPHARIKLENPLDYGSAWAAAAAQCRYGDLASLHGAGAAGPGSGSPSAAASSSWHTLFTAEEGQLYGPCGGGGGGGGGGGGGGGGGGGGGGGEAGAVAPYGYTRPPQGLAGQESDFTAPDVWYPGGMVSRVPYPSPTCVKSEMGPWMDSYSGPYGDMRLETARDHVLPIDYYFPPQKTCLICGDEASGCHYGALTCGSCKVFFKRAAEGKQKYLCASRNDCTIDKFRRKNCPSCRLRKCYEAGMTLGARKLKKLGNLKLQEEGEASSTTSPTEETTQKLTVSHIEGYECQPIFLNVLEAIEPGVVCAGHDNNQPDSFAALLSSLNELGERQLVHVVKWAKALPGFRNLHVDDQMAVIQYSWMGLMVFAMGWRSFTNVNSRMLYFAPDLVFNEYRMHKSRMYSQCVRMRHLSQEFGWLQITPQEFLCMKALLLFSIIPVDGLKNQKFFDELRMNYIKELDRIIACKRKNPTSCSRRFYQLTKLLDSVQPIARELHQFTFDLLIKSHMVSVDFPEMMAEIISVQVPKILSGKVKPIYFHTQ
Summary of the method: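 MDA-kb2 human breast carcinoma cells carrying an MMTV-luciferase reporter (AR- and GR-responsive) were plated, rested 5 hr at 37C, dosed with compounds, then stimulated with 0.5 nM R1881 (final) for 16 hr; luminescence was read after ONE-Glo.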

[20] = A CellTox Green Cytotoxicity Assay to monitor cytotoxicity in HEK293 cells - 32 hour (AID 1224881); further: nearly all actives have a fitted effect of over 40% in size; further: potency means the concentration at half of the fitted maximal effect
Summary of the method: as §3

Measured: Potency

O=[Se]=O
active: [3] 24.4 µM | [6] 17.3 µM | [11] 12.1 µM
inactive: [1] | [2] | [4] | [5] | [7] | [8] | [9] | [10] | [12] | [13] | [14] | [15]

Clc1cccc(SC2CCNCC2)n1
inactive: [1] | [2] | [3] | [4] | [5] | [6] | [7] | [8] | [9] | [10] | [16] | [11] | [17] | [18] | [13] | [14]

CCOP(=O)(OCC)Oc1ccc([N+](=O)[O-])cc1
inactive: [1] | [2] | [3] | [4] | [5] | [6] | [7] | [9] | [10] | [11] | [12] | [13]

CC1CC(CC2CCC(N)C(C)C2)CCC1N (stereo not given)
inactive: [1] | [2] | [3] | [4] | [5] | [7] | [8] | [9] | [10] | [19] | [17] | [12] | [13]
active: [6] 44.4 µM

N#CCC#N
active: [19] 10.9 µM
inactive: [1] | [2] | [3] | [4] | [5] | [7] | [8] | [9] | [10] | [16] | [11] | [17] | [13] | [14] | [15]

Clc1cccc2ccccc12
inactive: [1] | [2] | [3] | [4] | [5] | [6] | [7] | [8] | [9] | [10] | [11] | [12] | [13] | [14] | [15]

C=CCCl
inactive: [1] | [2] | [3] | [4] | [5] | [6] | [7] | [8] | [9] | [10] | [16] | [11] | [17] | [13] | [14] | [15]

COC(=O)C(Br)CBr (stereo not given)
inactive: [1] | [2] | [3] | [4] | [5] | [6] | [7] | [8] | [9] | [10] | [11] | [17] | [12] | [13] | [14] | [15]

Cc1ccc(-c2c(Cl)nc(C#N)n2S(=O)(=O)N(C)C)cc1
inactive: [1] | [2] | [3] | [4] | [5] | [6] | [7] | [8] | [10] | [16] | [13]
active: [19] 38.5 µM | [17] 43.2 µM

Sc1ccccc1Cl
inactive: [1] | [20] | [4] | [5] | [6] | [7] | [8] | [9] | [16] | [11] | [19] | [17] | [12] | [13] | [14] | [15]

CCO[C@H]1O[C@@H]2OC3(C)CC[C@H]4[C@H](C)CC[C@@H]([C@H]1C)[C@@]24OO3
active: [19] 10.6 µM
inactive: [1] | [2] | [3] | [4] | [5] | [6] | [7] | [8] | [9] | [10] | [16] | [11] | [17] | [13] | [14] | [15]

O=C(CCl)c1ccc(Cl)cc1Cl
inactive and 16.9 µM (active): [5]
active: [3] 23.9 µM | [6] 4.77 µM | [19] 13.3 µM | [14] 33.5 µM
inactive: [1] | [2] | [4] | [7] | [9] | [10] | [11] | [17] | [18] | [12] | [13] | [15]

c1ccc(C2CC2)c(OCC2=NCCN2)c1
inactive: [1] | [2] | [3] | [4] | [5] | [6] | [7] | [9] | [10] | [11] | [17] | [18] | [12] | [13] | [14] | [15]

II
active: [20] 38.9 µM | [3] 38.9 µM | [4] 34.7 µM | [5] 27.5 µM | [8] 38.9 µM | [10] 38.9 µM
inactive: [2] | [6] | [7] | [16] | [11] | [19] | [13] | [14] | [15]

O=C1c2ccccc2C(=O)C1C(=O)C(c1ccccc1)c1ccccc1
inactive: [20] | [2] | [3] | [4] | [5] | [6] | [7] | [8] | [10] | [16] | [11] | [18] | [12] | [13] | [14] | [15]
